This note sets out measurements from PubChem BioAssay AID588397 (National Center for Advancing Translational Sciences (NCATS), 2011).

The structures appear in SMILES notation. Values joined by “and” are separate entries in the source; they are usually repeats but may differ in a detail not shown here. Equal values may be shown once. Screen size: about 1,300 compounds; about 1,000 (77%) were called active. Roughly 7% stayed inconclusive and do not appear here. The set was probably picked from earlier hits. This is one part of the list. Values without a mark were called inactive. Calls follow the shape of the dose curve; as a rule, active = well fitted inhibition curve with a large enough effect; inconclusive = small, poorly fitted or top-dose-only effect; inactive = no such curve, though single readings can be large or run the other way.
% is scaled to controls: 0 for no effect and ±100 for the full control effect; potency is read from the fitted curve at half-maximal effect.

This test is described as follows: qHTS of small molecules that selectively kill Giardia lamblia: Hit Validation.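 Also: viability measured as ATP content by luminescence so killing lowers signal; nearly all actives have a fitted effect of over 65% in size.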 The note with it: Giardia lamblia trophozoite viability, dose-response; series mostly up to 38.3 µM; activity change, negative = killing: at the top concentration. An excerpt:
Giardia lamblia is a human pathogen afflicting impoverished nations, and the most common cause of outbreaks of diarrhea in the United States. Giardia has been classified by the CDC as a category B bioterrorism organism. The favored anti giardiasis drugs in the US are metronidazole or tinidazole, compounds that have undesirable side effects. Moreover, increasing resistance to drug regimes and recurrence are a concern. It is thus clear that alternative drug treatments are needed.
In a collaboration between the University of Maryland, College Park and the NIH Chemical Genomics Center, a bioluminescence Giardia viability assay based on the trophozoites' ATP content was developed. This assay is suitable for high throughput screening, and miniaturized the assay for compound screening in 1536-well plates. The goal of the project is to screen the Molecular Libraries Small Molecule Repository (MLSMR) for compounds that selectively kill Giardia trophozoites.
NIH Chemical Genomics Center [NCGC]
NIH Molecular Libraries Probe Centers Network [MLPCN]
Assay Submitter (PI): Osnat Herzberg, University of Maryland, College Park, MD.
1. Dispense 2 ul/well media
2. Dispense 23 nl/well compounds
3. Dispense 4 ul/well Giardia trophozoites at a concentration of 100 cells/well
4. Incubate 48 hrs at 37 deg C anaerobically
5. Dispense 4 ul/well ATPLite 1-Step Luminescence assay kit
6. Incubate 15-30 min at room temperature
7. Read luminescence signal on ViewLux plate reader
Take `O=C(Nc1ccc2[nH]ncc2c1)c1ccccc1Cl`: the Potency was 5.79 µM (active).
For the molecule `Cc1cc(C(=O)CCC(=O)NC(C)c2ccc(S(N)(=O)=O)cc2)c(C)s1` (stereo unspecified), the “activity change, negative = killing” value was -28%.
Take `O=C1CSC(c2ccc(F)cc2)N1c1c(F)cccc1F` (stereo unspecified): the “activity change, negative = killing” value was -0.629%.
`O=c1c2c(-c3ccccc3)csc2ncn1/N=C/c1ccc(O)c([N+](=O)[O-])c1`: the Potency was 2.9 µM (active).
Turning to `Cc1ccc(S(=O)(=O)N2CCN(C(=O)COc3ccc(C)nc3[N+](=O)[O-])CC2)c(C)c1`, the Potency was 4.1 µM (active).
Regarding `N=NC(=O)c1ccccc1Nc1c(O)[nH]c2ccccc12`, the Potency is 1.03 µM (active).
Same read-out and setting: then `COc1cc(Nc2ccc(C)cc2)c([N+](=O)[O-])nc1[N+](=O)[O-]`, with 1.45 µM (active).
Regarding `O=C(NN1C(=O)c2ccccc2NC1c1ccc([N+](=O)[O-])o1)c1ccc([N+](=O)[O-])cc1` (stereo unspecified), the Potency was 2.05 µM (active).
Consider `O=C(Nc1ccc(Cc2ccncc2)cc1)c1ccc([N+](=O)[O-])o1`, for which the Potency was 1.16 µM (active).
The same measure, in the same setting: then `COCCNc1cc(NCCOC)c([N+](=O)[O-])cc1[N+](=O)[O-]`, with 1.45 µM (active).
As to `CCOC(=O)CSc1ccc(C(=O)NCCCN2CCOCC2)cc1[N+](=O)[O-]`, the Potency is 18.3 µM (active).
On the same count and under the same terms, in the case of `CN(C(=O)CSc1nc2ccc([N+](=O)[O-])cc2s1)C1CCS(=O)(=O)C1` (stereo unspecified) it was 1.45 µM (active).
Same read-out and setting: then `Cc1ccc(OCC(=O)Nc2cc(S(=O)(=O)N3CCOCC3)ccc2Cl)c([N+](=O)[O-])n1`, with 4.1 µM (active).
Still for that read-out and setting: in the case of `O=C(Nc1cccc(Cl)c1N1CCOCC1)c1ccc([N+](=O)[O-])o1` it was 1.3 µM (active).
Turning to `O=C(O)c1cccc(CN2C(=O)S/C(=C/c3ccccc3[N+](=O)[O-])C2=O)c1`, the “activity change, negative = killing” value is -35.3%.
Turning to `CN1CCN(c2ccc(NC(=O)c3ccc([N+](=O)[O-])o3)cc2Cl)CC1`, the Potency is 1.3 µM (active).
Still for that read-out and setting: then `Cc1ccc(Nc2ccc([N+](=O)[O-])nc2[N+](=O)[O-])cc1`, with 3.26 µM (active); and `Cc1ccc(Nc2cc(C)nc3c(C)ccc([N+](=O)[O-])c23)cc1`, with 0.146 µM (active); and `Cc1ccnc(NC(=O)c2ccc3c(c2)OCO3)c1`, with 2.59 µM (active).
The same measure, in the same setting: then `Cc1nn(-c2nc3ccccc3[nH]2)c(=O)c2ccccc12`, with 0.23 µM (active).
Consider `CN(C(=O)CSc1nc2ccccc2c(=O)n1-c1ccc(F)cc1)C1CCS(=O)(=O)C1` (stereo unspecified), for which the “activity change, negative = killing” value was -14.3%.
Take `Cc1cc(NC(=O)c2ccc(C(C)(C)C)cc2)no1`: the Potency is 6.5 µM (active).
On the same count and under the same terms, in the case of `NC(=O)c1ccc(Nc2ccc([N+](=O)[O-])cc2[N+](=O)[O-])cc1` it was 2.9 µM (active); in that of `O=C(/C=C/c1ccc([N+](=O)[O-])s1)N1CCCC1`, 1.83 µM (active); in that of `O=C(/C=C/c1cccc([N+](=O)[O-])c1)c1ccco1`, 7.29 µM (active).
Regarding `CCc1cccc(NC(=O)CCCSc2nc3ccccc3[nH]2)c1`, the “activity change, negative = killing” value is -16.1%.
Turning to `Cc1ncc([N+](=O)[O-])n1CCOC(=O)C12CC3CC(CC(C3)C1)C2`, the Potency was 1.3 µM (active).
The same measure, in the same setting: in the case of `O=C(CCc1ccccc1)Nc1ncc([N+](=O)[O-])s1` it was 0.23 µM (active); in that of `COc1ccc(C(=O)c2c3ccc([N+](=O)[O-])cc3[n+]([O-])n2CCCN)cc1`, 7.29 µM (active); in that of `O=C(Nc1ccccc1N1CCN(C(=O)c2ccccc2)CC1)c1ccc([N+](=O)[O-])o1`, 0.818 µM (active).
On the same count and under the same terms, then `O=C(NCc1cccnc1)c1ccc([N+](=O)[O-])o1`, with 1.16 µM (active).
Take `COc1ccc(CCNc2oc(COc3ccc(Br)cc3)nc2C#N)cc1OC`: the “activity change, negative = killing” value is -29.8%.
Regarding `O=C(Nc1cccc2ccccc12)c1ccc([N+](=O)[O-])s1`, the Potency was 2.05 µM (active).
The same measure, in the same setting: then `Nc1c(Cl)cc(C2=NCCn3c2c2ccc(C(F)(F)F)cc2[n+]3[O-])cc1Cl`, with 0.163 µM (active).
Same read-out and setting: in the case of `N#Cc1c(N2CCN(c3ccc([N+](=O)[O-])cc3)CC2)[n+](=O)c2ccc(Cl)cc2n1[O-]` it was 1.3 µM (active).
Take `O=C1c2ccccc2C(=O)C1c1ccc2ccccc2n1`: the Potency is 1.16 µM (active) and 1.63 µM (active).
On the same count and under the same terms, in the case of `Cc1c[n+]([O-])ccc1[N+](=O)[O-]` it was 1.3 µM (active).
As for `COc1ccc2nc(N3CCN(C(=O)c4ccc([N+](=O)[O-])o4)CC3)sc2c1`, the Potency is 1.83 µM (active).
`COc1ccc(CN(C(=O)CSc2nnc(-c3ccc(OC)c(OC)c3)o2)c2ccc(F)cc2)cc1`: the Potency is 3.65 µM (active).
Still for that read-out and setting: then `CCCCNC(=O)/C(=C\c1ccc([N+](=O)[O-])o1)NC(=O)c1ccccc1`, with 1.03 µM (active); and `COc1ccc(C(=O)Nc2ccc(C)cn2)c(OC)c1`, with 0.579 µM (active); and `Cc1ccccc1C(=O)Nc1ccc2c(c1)OCCO2`, with 3.65 µM (active).
With `COc1ccc(-c2nnc(NC(=O)c3ccc([N+](=O)[O-])o3)o2)c(OC)c1`, the Potency was 2.05 µM (active).
With `O=C(CCN1C(=O)c2ccccc2C1=O)Nc1ccccc1C(F)(F)F`, the “activity change, negative = killing” value is 21%.
For the molecule `O=C(Nc1ccccc1)Nc1ccc(C(=O)N2CCCC2)cc1`, the Potency is 5.79 µM (active).
On the same count and under the same terms, then `Cn1nc([N+](=O)[O-])nc1N1CCOCC1`, with 0.326 µM (active).
